The text below walks through data of PubChem BioAssay (NCATS).

Records with an inconclusive call do not appear. A call without a number means that no potency is given here. Active and inactive are the calls of the source. The call rests on the fitted dose curve; in most records, active means well fitted cell-killing curve with a large enough effect; inconclusive means small, poorly fitted or top-dose-only effect, or effect the other way; inactive means flat fitted curve, though single readings scatter.

The subject of this assay is C33A. The assay can be described thus: Primary qHTS to identify gynecologic anti-cancer compounds using libraries of approved drugs and bioactive compounds (AID 1345084). Further: nearly all actives have a fitted effect of over 55% in size. The note with it: Gynecologic cancer cell panel viability, ATPlite luminescence, 48 h; series mostly up to 57.5 µM. The gist of the method:
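Cytotoxicity screen measuring ATP content by luciferase luminescence. Each compound is applied at five concentrations for 48 h at 37 C with 5% CO2.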
A general note: qHTS replaces the single test concentration by a dilution series.
Consider `CCNC1(C(N)=O)CN(c2nc(C)nc3c(-c4ccc(Cl)cc4)c(-c4ccccc4Cl)nn23)C1`, for which the Potency entry is “inactive”. On the same count and under the same terms, under `O=C([C@@H]1CCCN(c2ccc3[nH]c(C4(n5cc(Cl)cn5)CC4)nc3n2)C1)N1CCCC1` stands “inactive”. The same measure, in the same setting: under `Cn1ccc(NC(=O)c2cc(Oc3ccc(C(=O)N4CCC4)c(F)c3)c3c(c2)OC(C)(C)C3)n1` stands “inactive”. The same measure, in the same setting: the value for `CC1(CO)CC2C(O)C3=C(CC(C)(O)C2C1)C(=O)OC3` (centres undefined) was “inactive”; that for `C[C@@H]1O[C@@H](O[C@H]2[C@@H]3C=CO[C@@H](O[C@@H]4O[C@H](CO)[C@@H](O)[C@H](O)[C@H]4O)[C@@H]3[C@@]3(CO)O[C@@H]23)[C@H](O)[C@H](OC(=O)/C=C/c2ccccc2)[C@H]1O` was “inactive”. Turning to `CC(=O)O[C@@H]1CC2C(/C=C(\C)C(=O)[C@@]3(O)C[C@@H](C)[C@H](OC(=O)c4ccccc4)C3/C=C/1C)C2(C)C` (some centres undefined), the Potency result was “inactive”. Same read-out and setting: the value for `COCCCNC(=O)c1ccc(Cn2c(=O)c3ccccc3n(Cc3ccc(C(C)C)cc3)c2=O)cc1` was “inactive”; that for `Cc1ccc(C(C)C)c(O[C@@H]2O[C@H](CO)[C@@H](O)[C@H](O)[C@H]2O)c1` was “inactive”.

Regarding `O=C(Nc1ccccc1)N1CCC(Cc2cnc3ccccc3c2)CC1`, the Potency result was “inactive”. Still for that read-out and setting: under `CN(C)CCOc1cc(NS(=O)(=O)c2c(Cl)cc(C(F)(F)F)cc2Cl)ccc1Cl` stands “inactive”; under `COc1ccc(NC(=O)C2C[C@H](C)CC[C@H]2C(C)C)cc1` (some centres undefined), “inactive”; under `Cc1noc(-c2ccc(-c3ccc(CC(=O)O)cc3)cc2)c1NC(=O)O[C@H](C)c1ccccc1Cl`, “inactive”. The same measure, in the same setting: under `Cc1cccc(N2CCN(C(=O)c3cc(S(=O)(=O)N(C)C)ccc3N3CCCC3)CC2)c1C` stands “inactive”; under `C[C@]12CC[C@@H]3c4ccc(O)c(O)c4CC[C@H]3[C@@H]1CCC2=O`, “inactive”; under `O=C(Nc1ccccc1)c1ccc(Nc2nnc(-c3ccc(O)cc3)c3ccccc23)cc1`, “inactive”. Still for that read-out and setting: the value for `CC1(NC(=O)c2ccc(C#Cc3cccc(F)c3)cn2)COC1` was “inactive”; that for `COc1ccc(S(=O)(=O)N2CCC[C@H]2C(=O)Nc2cc(C)cc(C)c2)cc1` was “inactive”; that for `COc1cc(C2OC(c3ccc(OC)c(OC)c3)C(C)C2C)ccc1O` (centres undefined) was “inactive”.

Regarding `C#CCCCn1cc(-c2cccc3c2N[C@H](C)CC(=O)N3)cn1`, the Potency result was “inactive”. `CC(=O)O[C@@H]1[C@@H](O)[C@H](O[C@@H]2[C@@H](O)[C@@H](O)[C@H](O[C@H]3[C@H](O[C@H]4[C@H](O[C@H]5CC[C@@]6(C)C(CC[C@]7(C)C6CC=C6[C@@H]8CC(C)(C)CC[C@]8(C(=O)O)CC[C@]67C)[C@]5(C)CO)O[C@H](CO)[C@@H](O)[C@@H]4O)OC[C@@H](O)[C@@H]3O)O[C@H]2C)OC[C@H]1O` (some centres undefined): the activity change, negative = cytotoxicity is -4.66% [at 11.6 µM] (inactive). Still for that read-out and setting: the value for `CCC/C=C/C(=O)O[C@H]1CC(C)(C)CC2[C@@]13[C@H](O)C[C@]1(C)[C@@]2(CCC2[C@@]4(C)CC[C@H](O[C@@H]5O[C@H](C(=O)O)[C@@H](O)[C@H](O[C@@H]6O[C@H](CO)[C@H](O)[C@H](O)[C@H]6O[C@@H]6O[C@@H](C)[C@H](O)[C@@H](O)[C@H]6O[C@@H]6OC[C@](O)(CO)[C@H]6O)[C@H]5O[C@@H]5O[C@H](CO)[C@H](O)[C@H](O)[C@H]5O)C(C)(C)C4CC[C@]21C)O[C@H]3O` (some centres undefined) was 1.29% [at 6.55 µM] (inactive).

As to `Cc1ccc(-c2ncc[nH]2)cc1NC(=O)c1ccc(OCc2ccccn2)cc1`, the Potency result is “inactive”. Consider `COc1cc(CCc2ccc(OCC=C(C)C)cc2)cc(OC)c1OC`, for which the Potency result was “inactive”.

As to `CNC(=O)COC(=O)N1CCC(CCc2ccc(Cl)cc2)CC1`, the Potency result was “inactive”.

With `COC1C=C(C)C(O)(CO)C2(C)CCCC(C)(C)C12` (centres undefined), the Potency result is “inactive”. On to `O=C(O)c1ccc(S(=O)(=O)N(Cc2ccc(OC(F)(F)F)cc2)c2ncc(C(F)(F)F)cc2Cl)cc1`, for which the Potency result is “inactive”. With `C=C(C)C(=O)O[C@H]1[C@H]2C(=C)C(=O)O[C@@H]2/C=C(\CO)CC/C=C(/C=O)[C@@H]1O`, the Potency entry is “inactive”.

On to `C=C[C@]1(C)C[C@H](O)[C@H]2C(=C)C(=O)O[C@@H]2[C@H]1C(=C)CO`, for which the Potency entry was “inactive”. Still for that read-out and setting: under `COC(=O)c1ccnc(-c2cc(C(=O)Nc3ccc(C4(N)CC4)cc3)ccn2)c1` stands “inactive”; under `O=C(Nc1ccc2[nH]c(=O)oc2c1)C(=O)N1CCC(Cc2ccc(F)cc2)CC1`, “inactive”. Still for that read-out and setting: under `O=C(Nc1cccnn1)N1CCN(c2nccc(-c3ccc(F)c(F)c3)n2)CC1` stands “inactive”.

With `O=C(Nc1cc(C(F)(F)F)ccc1N1CCCCC1)c1ccncc1`, the Potency entry is “inactive”. On the same count and under the same terms, the value for `CCC/C=C/C=C/C1CC(O)C2(O)C(=O)OCC12` (centres undefined) was “inactive”.

`C[C@H]1CC[C@@]2(OC1)O[C@H]1CC3[C@@H]4CC[C@@H]5C[C@@H](O[C@@H]6O[C@H](CO)[C@@H](O[C@@H]7O[C@H](CO[C@@H]8OC[C@@H](O)[C@H](O)[C@H]8O)[C@@H](O[C@@H]8O[C@H](CO)[C@H](O)[C@H](O)[C@H]8O)[C@H](O)[C@H]7O)[C@H](O)[C@H]6O)CC[C@]5(C)C4CC[C@]3(C)[C@H]1[C@@H]2C` (some centres undefined): the activity change, negative = cytotoxicity was -0.589% [at 11.6 µM] (inactive). As for `CC(C)(C)c1ccc(C(=O)Nc2cc(Cl)c(Br)cc2C(=O)O)cc1`, the Potency entry is “inactive”. Still for that read-out and setting: the value for `C=C1CCC2C(C)(C)CCCC2(C)C1CC/C(C)=C\CO` (centres undefined) was “inactive”; that for `CCCCCc1ccc(/C=C/C(=O)Nc2cc(Cl)ccc2C(=O)O)cc1` was “inactive”; that for `O=C(N[C@H](Cc1cscn1)C(=O)N[C@@H](CC1CCCCC1)[C@@H](O)[C@@H](O)C1CC1)c1nc2ccccc2[nH]1` was “inactive”. For `O=C(Nc1nnc(-c2ccc3c(c2)OCCO3)o1)C1CCCCC1`, the Potency entry was “inactive”.
